# Laboratory results published in ChEMBL document CHEMBL1157539, “Thousands of chemical starting points for antimalarial lead identification” (Nature, 2010).
# Assays:
# Format in all cases: functional
# Plasmodium falciparum [1] = assay: GSK_TCMDC: Inhibition of Plasmodium falciparum 3D7 in whole red blood cells, using parasite LDH activity as an index of growth. Test compounds present at 2uM
# Plasmodium falciparum [2] = assay: GSK_TCMDC: Inhibition of Plasmodium falciparum Dd2 in whole red blood cells, using parasite LDH activity as an index of growth. Test compounds present at 2uM
# HepG2 = assay: GSK_TCMDC: Percent inhibition of human HepG2 cell line. Test compounds present at 10uM.
SMILES,Inhibition (Plasmodium falciparum [1]) [%],Inhibition (Plasmodium falciparum [2]) [%],Inhibition (HepG2) [%]
COc1ccc(C2CCN(CCN3CCC(NC(=O)c4cccc(-c5ccncc5)c4)CC3)CC2)c(OC)c1,94,24,7
O=C(C1CCCCC1)N1CCOC(CCN2CCC(c3ccccc3)CC2)(c2ccc(Cl)c(Cl)c2)C1 (stereo not drawn),92,86,6
CC(C)CNC(=O)c1ccnc(-c2ccc(CNC3Cc4ccccc4C3)cc2)c1.O=C(O)C(F)(F)F,99,29,25
Cc1ccccc1N1CCN(c2ccc(C(=O)NC3CC3)cn2)CC1.O=C(O)C(F)(F)F,96,96,14
CCN1CCN(c2cc(C)c3cc(NC(=O)c4ccc(OC)c([N+](=O)[O-])c4)ccc3n2)CC1,100,93,25
Cc1ccccc1C(=O)Nc1cccc(-c2nc3ncccn3c2C)c1,94,94,0
CC12CCC(=O)N1C(C(=O)Nc1cccc(C(=O)Nc3cccc(C(F)(F)F)c3)c1)CS2 (stereo not drawn),92,89,6
Cc1ccc(Cc2cnc(CN3CCCCC3)c(O)c2)cc1.Cl,93,75,4
Fc1ccc2c(NN=Cc3ccccc3)ccnc2c1,100,99,1
CN(C)CCNC(=O)c1csc(Nc2ccc(Cl)c(Cl)c2)n1,100,100,4
CS(=O)(=O)NCCCNCc1cccc(-c2ccc(-c3nc4cc(C(F)(F)F)ccc4[nH]3)s2)c1.O=C(O)C(F)(F)F,100,51,11
O=C(Nc1ccc(OCc2ccccc2)cc1)c1nc2ccccc2nc1Cl,96,95,48
Cn1c(=O)c2nc(-c3ccc(Cl)cc3)nnc2n(CCCC#N)c1=O,99,98,6
CS(=O)(=O)c1ccc(CCNCc2ccc(-c3ccc(CNC4CCN(Cc5ccccc5)CC4)cc3)nc2)cc1.O=C(O)C(F)(F)F,100,100,32
Cl.O=S(=O)(NCCCN1CCOCC1)c1ccc2nccc(Nc3ccc(Oc4ccccc4)cc3)c2c1,95,92,1
CN(C)CCCn1c(C(=O)OC(c2ccccc2)c2ccccc2)cc2cc(OCc3ccccc3)ccc21,82,85,12

SMILES,Inhibition (Plasmodium falciparum [1]) [%],Inhibition (Plasmodium falciparum [2]) [%],Inhibition (HepG2) [%]
CCCCCC(NCCCC)c1ccc(OCCOc2ccc(C(CCCCC)NCCCC)cc2)cc1.Cl (stereo not drawn),88,96,99
CCCCCCNC[C@@H](O)[C@H](Cc1ccccc1)NC(=O)c1cc(NCC)cc(N2CCCCS2(=O)=O)c1.Cl,100,98,5
Cc1cc(N2CCCC2)nc(Nc2ccc(NC(=O)CC(C)C)cc2)n1,95,53,37
Cc1cc(C)c(NC(=O)N[C@H]2CCN(CCCCCNC(=O)/C=C/c3ccc(Cl)c(Cl)c3)C2)c(C)c1,91,3,12
O=C(Nc1cccc(-c2cccc(-c3nc4cc(F)ccc4[nH]3)c2)c1)c1c[nH]cn1,100,87,13
O=C(N[C@@H](CC1CCCCC1)C(=O)NCCN1CCOCC1)c1ccc(O)c(-c2ccc(Cl)c(Cl)c2)c1,97,99,0
Cn1cc(-c2ccnc3[nH]c(-c4cccc(CNC5CCC(O)CC5)c4)cc23)cn1.O=C(O)C(F)(F)F (stereo not drawn),95,82,48
O=C(Nc1cccnc1)c1cc(-c2cc(Cl)ccc2O)n[nH]1,98,85,7
CN1CCN(Cc2ccc(-c3ccc4ncnc(Nc5ccc(OCc6ccccc6)cc5)c4c3)o2)CC1,97,90,9
O=C(NCC1CC1)C1CCN(C(c2ccccc2)c2ccc(Cl)c(Cl)c2)CC1 (stereo not drawn),97,96,7
Cc1nc(N)nc(N)c1OCCCCOc1ccccc1.Cl.O,94,4,62
CN1CCN(c2cc3c(cc2Cl)CCN3C(=O)Cc2ccc(Cl)c(NC(=O)Nc3cccc([N+](=O)[O-])c3)c2)CC1,99,51,0
Cl.Nc1ccc(-c2nc3c(ccc4ccccc43)[nH]2)cc1,84,51,0
CCCCCc1cc(OC(=O)CCCN(CC)CC)c2c(c1)OC(C)(C)C=C2C1=CCN(Cc2ccc3ccccc3c2)CC1,100,92,94
CON=C1CCC(Cn2ccnc2)(c2ccc(Cl)cc2Cl)CC1 (stereo not drawn),100,56,7
